The source of these data is PubChem BioAssay AID1814 (Broad Institute, 2009).

The whole screen tested about 300,000 compounds, of which about 22,000 (7.3%) were called active. Inconclusive results (about 2%) are left out. No stated cut-off is given here; in the data, active means activity score below about -60%; inconclusive means mostly about -28% to -61%; inactive means positive scores. This excerpt belongs to a sample that is enriched for actives.

The assay in a line: Activators via SNCA 5'UTR binding, MLPCN (AID 1814). Particulars: alpha-synuclein 5'UTR reporter, activators screen; active compounds read low; tested at 7.5 µM.
Take `COc1ccc(COC(=O)c2n[nH]c3ccccc23)cc1F`: the activity score is -96.4% (active).

On to `Cc1ccc(NN=C2C(=O)OC(C)(C)OC2=O)c(C)c1`, for which the activity score is -140% (active).

In the case of `COC(=O)c1c(NC(=O)c2ccccc2F)sc2c1C(C(=O)OC)CC2` (centres undefined), the activity score was -72.4% (active).

For `Clc1ccc(-c2nnc(SCc3nc4ccccc4s3)o2)cc1`, the activity score is -162% (active).

Regarding `Cc1cc(C)c(C#N)c(SCC(=O)Nc2ccccc2)n1`, the activity score was -212% (active).

`Nc1nnc(SCC(=O)Nc2ccc3nc(SCC(=O)Nc4ccccc4)sc3c2)s1`: the activity score was -107% (active).

Regarding `Fc1ccc(COc2ccc(-c3nnco3)cc2)cc1`, the activity score is -126% (active).

For `Cc1cc2nc(-c3ccc(NC(=O)c4cccnc4)cc3)oc2cc1C`, the activity score was -164% (active).

Regarding `O=C(c1cc(-c2cccs2)on1)N1CCCCC1`, the activity score is -73.9% (active).

As for `O=C(c1ccccc1)c1ccc(OC(=O)N2CCCC2)cc1`, the activity score was -65.8% (active).

In the case of `O=C(Nc1ccc(N2CCOCC2)nc1)c1c(F)cccc1F`, the activity score is -91.2% (active).

As for `O=C(Nc1cccc([N+](=O)[O-])c1)c1ccc2c(c1)OCO2`, the activity score is -99.5% (active).

As to `Cc1cc2oc3ccc(NCCC4CCCN4C)cc3c(=O)c2cc1C` (centres undefined), the activity score is -102% (active).

In the case of `CCOC(=O)c1cc2n(c1C)-c1ccccc1C2=O`, the activity score is -108% (active).

Take `Cc1ccc(C(=O)Nc2nnc(-c3cccs3)s2)cc1C`: the activity score was -218% (active).

Regarding `CC1CCCN(c2ccc(C(=O)NCCc3ccccc3)cn2)C1` (centres undefined), the activity score is -104% (active).

Regarding `Clc1ccc(Nc2ccc3ccccc3n2)cc1`, the activity score is -61.9% (active).

For the compound `Cc1nc(-c2ccccc2)sc1C(=O)/C=C/c1ccccc1`, the activity score is -83.8% (active).

On to `COc1cccc(C(=O)Nc2nc3ccc(S(C)(=O)=O)cc3s2)c1`, for which the activity score is -102% (active).

On to `Cc1ccc(O)c(CNc2nc3ccccc3[nH]2)c1`, for which the activity score was -69.9% (active).

For `O=C(Cn1ncc(N2CCCC2)c(Br)c1=O)c1ccc(Cl)cc1`, the activity score is -92.2% (active).

Regarding `CC(C)OC(=O)c1sc2nc3c(cc2c1N)C(=O)CCC3`, the activity score was -182% (active).

On to `O=C(COc1ccc([N+](=O)[O-])cc1)Nc1ccc(N2CCCC2)cc1`, for which the activity score is -69.6% (active).

`O=C1NC(c2ccncc2)Nc2sc3c(c21)CCCC3` (centres undefined): the activity score is -66.2% (active).

As for `Fc1cccc(Cl)c1CSc1ccc(-c2ccco2)nn1`, the activity score is -172% (active).

On to `COc1ccc(CNc2ccc3c(c2)CCC3)cc1OC`, for which the activity score was -177% (active).

Regarding `CCOc1cc2[nH]c(=S)n(Cc3ccc(C(=O)N4CCN(C)CC4)cc3)c(=O)c2cc1OCC`, the activity score is 86.1% (inactive).

Regarding `Cc1cccc(-[n+]2c(-c3cccc(Br)c3)[nH]c3nc4ccccc4nc32)c1`, the activity score is 73.9% (inactive).

Take `O=C(OCC(=O)c1cccs1)C1=COCCO1`: the activity score is -103% (active).

As to `Cc1cccc(NC(=O)COc2ccccc2C)n1`, the activity score was -109% (active).

Take `COc1cccc(-c2nnc(N(C)C(=O)c3ccno3)s2)c1`: the activity score is -79.4% (active).

As for `CCN1C(=O)/C(=C2\SC(N3CCCCC3)=NC2=O)c2ccccc21`, the activity score was -151% (active).

As for `O=C(Nn1c(SCc2ccc([N+](=O)[O-])cc2)nc2ccccc2c1=O)c1ccc(F)cc1`, the activity score was -81.2% (active).

Regarding `COc1cccc(/C=C/C(=O)Nc2ccc3c(c2)OCCO3)c1`, the activity score is -94% (active).

Regarding `CC(C)[C@@H]1COC(c2cccc(C3=N[C@H](C(C)C)CO3)c2)=N1`, the activity score is -152% (active).

As for `COc1cc(NC(=O)c2ccc(-c3csc(C)n3)cc2)c(OC)cc1Cl`, the activity score was -64.4% (active).

Regarding `C(=N\Nc1ccc2ccccc2n1)/c1ccc2c(c1)OCO2`, the activity score was 88.2% (inactive).

Regarding `COc1ccc(C(=O)NCCSc2ccccc2C)cc1`, the activity score was -113% (active).

As to `COc1ccccc1-c1nnc(SCC(=O)Nc2ccccc2)o1`, the activity score is -187% (active).

On to `COC(=O)Nc1nc2ccc(Sc3ccccc3)cc2[nH]1`, for which the activity score was 59.2% (inactive).

Consider `O=C(NCCc1c[nH]c2ccccc12)c1cc2ccccc2oc1=O`, for which the activity score is -188% (active).

As to `O=C(CC1Nc2ccccc2NC1=O)Nc1ccccc1` (centres undefined), the activity score was -128% (active).

For the compound `O=C(Nc1cccc(-c2nnc(-c3ccccc3)o2)c1)C1CCCO1` (centres undefined), the activity score is -126% (active).

In the case of `CS(=O)(=O)C1=NN2C(=N)/C(=C\c3ccc(OCCOc4ccccc4)cc3)C(=O)N=C2S1`, the activity score was -73.6% (active).

As to `COc1cc2ccccc2cc1C(=O)Nc1nc(C)c(C(C)=O)s1`, the activity score was -106% (active).

On to `CCOc1ccc2cc(C#N)c(SCC(=O)OC)nc2c1`, for which the activity score was -145% (active).

Take `Cc1cccc(NC(=O)Nc2ccc3c(c2)OCO3)n1`: the activity score was -251% (active).

With `CCOC(=O)C1(Cc2ccccc2C)CCCN(C(=O)c2ccc(COC)o2)C1` (centres undefined), the activity score was -84.1% (active).

Regarding `CSc1nc(N(C)NC(=O)c2cccc(C)c2)c2ccccc2n1`, the activity score was 114% (inactive).

Consider `Cc1nonc1NC(=O)c1oc2ccccc2c1C`, for which the activity score was -127% (active).

On to `Cc1cccc(CS(=O)(=O)c2ncc(Cl)c(C(=O)Nc3ccc(F)cc3)n2)c1`, for which the activity score is 59.7% (inactive).

Turning to `COc1ccc(C(=O)Nc2ccc(CN3CCOCC3)cc2)cc1`, the activity score is -86.6% (active).

With `COc1ccc(S(=O)(=O)N2CCCC(C(=O)Nc3ccc(NC(=O)c4ccccn4)cc3)C2)cc1` (centres undefined), the activity score was -87.5% (active).

As for `Cc1ccc(O)c(-c2cc(C(=O)NCc3ccccc3)[nH]n2)c1`, the activity score is -148% (active).

On to `O=C1Nc2ccccc2C12Nc1ccccc1S2` (centres undefined), for which the activity score was -83.2% (active).

For `CC(=O)Oc1ccc(C(=O)Nc2nccs2)cc1`, the activity score was -98% (active).

Regarding `CCOc1ccc(C(=O)Nc2cccc(SC)c2)cc1`, the activity score is -168% (active).

On to `COc1ccc(CNC(=O)c2ccc3oc(C(C)C)nc3c2)cc1`, for which the activity score is -118% (active).

Consider `CCOc1ccc2nc(N(CCCN(C)C)C(=O)c3ccc(C(=O)c4ccccc4)cc3)sc2c1`, for which the activity score was 90.2% (inactive).

For `Cc1ccsc1/C=N/Nc1ccc(Cl)nn1`, the activity score is -101% (active).

With `COc1cc(/C=N/O)ccc1OCc1ccc([N+](=O)[O-])cc1`, the activity score is -86.3% (active).

Regarding `Oc1c(Cl)cc(Cl)c(Cl)c1Cc1c(O)c(Cl)cc(Cl)c1Cl`, the activity score is 77.3% (inactive).

Take `Cc1ccc2cc(/C=N/Nc3ccc(C(=O)O)cc3)c(Cl)nc2c1`: the activity score is -167% (active).

For `Cc1ccoc1C(=O)Nc1cccc(Oc2ccccc2)c1`, the activity score was -137% (active).

On to `N#C/C=C\Oc1ccc(Cl)cc1N`, for which the activity score is -166% (active).

With `COc1ccc2cc(C(=O)NCC3CCCO3)[nH]c2c1` (centres undefined), the activity score was -90.6% (active).

For the compound `COc1ccc(Br)cc1C(=O)NC(=S)Nc1cc(-c2nc3ccccc3[nH]2)ccc1C`, the activity score is -86.2% (active).

With `CCCn1c(C)cc(/C=C(\C#N)C(=O)OCC(=O)Nc2cc(OC)c(OC)c(OC)c2)c1C`, the activity score is -103% (active).

`CCC(C)Cn1c(O)cc2nn(-c3nc4ccccc4s3)c(=O)c-2c1C` (centres undefined): the activity score is 97.8% (inactive).

As for `Cc1ccc(OCC(=O)Nc2ccc(-c3nnc(-c4ccco4)o3)cc2)cc1`, the activity score is -69.1% (active).

`C=C(C)CSc1nc(N)c2c3c(sc2n1)CCC3`: the activity score is -152% (active).

As to `CC1(C)CCSC(/C=C/c2ccccc2)=N1`, the activity score is -123% (active).

`CCOC(=O)c1sc(-c2cccc([N+](=O)[O-])c2)cc1N`: the activity score was -129% (active).

Regarding `O=C(Nc1ccc(Cl)cc1)/C(=C1\CCCN1)[N+](=O)[O-]`, the activity score is -97.2% (active).

Regarding `COc1cccc(/C=N/Nc2ccc(Cl)nn2)c1`, the activity score was -168% (active).

Consider `CCc1ccccc1OCC(=O)Nc1ccc2c(c1)OCCO2`, for which the activity score was -104% (active).

For the compound `CCOC(=O)c1nc(-c2ccc3c(c2)OCO3)[nH]c1C`, the activity score was -109% (active).

With `Cc1cc2c(C)nc(N/N=C/c3ccccc3)nc2o1`, the activity score is -123% (active).

Regarding `CCOC(=O)C1(Cc2ccccc2C(F)(F)F)CCN(C(=O)c2cc(C)n(C)n2)CC1`, the activity score is -117% (active).

As to `COc1ccc(-c2noc(-c3cccc(OC)c3OC)n2)cc1OC`, the activity score was -193% (active).

For the compound `O=C(CSCc1ccccc1)N1CCc2ccccc21`, the activity score is -92.8% (active).

Regarding `O=C(Nc1nc(-c2ccc3c(c2)OCO3)cs1)c1ccncc1`, the activity score was -99.5% (active).

For the compound `c1ccc(-c2cc(-c3ccccc3)[nH]n2)cc1`, the activity score is -106% (active).

With `CCS(=O)(=O)Nc1ccc(C(=O)NCCSc2ccccc2)cc1`, the activity score is -92.6% (active).

With `Cc1c(C(N)=O)sc2ncn(CCOc3ccccc3)c(=O)c12`, the activity score was -66.2% (active).

For the compound `O=C1/C(=C\Nc2ccccc2)CCN1c1ncccn1`, the activity score was -99.5% (active).

With `COc1ccc(/C=N/Nc2nc3ccccc3c(=O)[nH]2)cc1`, the activity score is -125% (active).

Take `Cc1ccc(C(=O)NC(=S)Nc2ccccc2C)cc1`: the activity score was -122% (active).

Regarding `O=c1c(-c2cccc(Cl)c2)c[nH]n1-c1ccccc1`, the activity score is -74.9% (active).

`COc1ccc(Cc2n[nH]c(=S)n2NC(=O)Nc2ccc(C)cc2)cc1`: the activity score is -75.9% (active).

As to `COc1ccc(C(=O)c2c3ccc([N+](=O)[O-])cc3[n+]([O-])n2CCCN)cc1`, the activity score was 63.1% (inactive).

Consider `O=C(Nc1ccc2c(c1)OCCO2)c1cnccn1`, for which the activity score was -68.9% (active).

`COc1ccc(/C=N/OCc2ccccc2C#N)c(OC)c1`: the activity score was -182% (active).

With `CC(C)CCC(C)NC(=O)c1ccc2nccnc2c1` (centres undefined), the activity score is -75.9% (active).

For the compound `Cc1cccc(Nc2nc(-c3ccccc3)cs2)n1`, the activity score is -106% (active).

With `O=C(Nc1ccc2oc(-c3ccccc3F)nc2c1)c1ccco1`, the activity score was -128% (active).

As to `COc1cccc(OCc2cc(C(=O)N3CCN(C(=O)c4ccco4)CC3)no2)c1`, the activity score was -121% (active).

With `CCC(=O)/C(=C(/O)c1ccccc1)c1nc2ccccc2[nH]1`, the activity score is -69% (active).

On to `O=C(Cn1cnc2c(cnn2-c2ccccc2)c1=O)NCc1ccccc1`, for which the activity score was -148% (active).

Take `Cc1ccc2nc(-c3ccc(Br)cc3)cn2c1`: the activity score is 63.2% (inactive).

For the compound `COc1ccccc1/C=N/Nc1nc(C)c(C(C)=O)s1`, the activity score is -154% (active).

Turning to `CC(C)c1cc(C(N)=O)c(NC(=O)c2cccc(COc3ccc(Br)cc3)c2)s1`, the activity score was -194% (active).

Take `CC(C)(C)c1csc(NC2=NS(=O)(=O)c3ccccc32)n1`: the activity score is -127% (active).

Turning to `CSc1nc2ccc(NC(=O)c3c(F)cccc3F)cc2s1`, the activity score is -166% (active).
